Source: PubChem (Johns Hopkins Ion Channel Center)
Most compounds without a hit are left out; they make up all but 1.6% or so of the library.
KCNQ2 inh: blocks the rat KCNQ2 potassium channel; O88943; CHO-K1 KCNQ2, FluxOR thallium flux, 20 min; active compounds read low; AID 2156; 310,000 tested, 1.1% active; B-score at 10 µM;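 active = fluorescence ratio B-score at most minus 3 library SDs, with starting brightness B-score within 2 library SDs, cut at about -5.5 in these data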
Target sequence (O88943 whole entry, looked up): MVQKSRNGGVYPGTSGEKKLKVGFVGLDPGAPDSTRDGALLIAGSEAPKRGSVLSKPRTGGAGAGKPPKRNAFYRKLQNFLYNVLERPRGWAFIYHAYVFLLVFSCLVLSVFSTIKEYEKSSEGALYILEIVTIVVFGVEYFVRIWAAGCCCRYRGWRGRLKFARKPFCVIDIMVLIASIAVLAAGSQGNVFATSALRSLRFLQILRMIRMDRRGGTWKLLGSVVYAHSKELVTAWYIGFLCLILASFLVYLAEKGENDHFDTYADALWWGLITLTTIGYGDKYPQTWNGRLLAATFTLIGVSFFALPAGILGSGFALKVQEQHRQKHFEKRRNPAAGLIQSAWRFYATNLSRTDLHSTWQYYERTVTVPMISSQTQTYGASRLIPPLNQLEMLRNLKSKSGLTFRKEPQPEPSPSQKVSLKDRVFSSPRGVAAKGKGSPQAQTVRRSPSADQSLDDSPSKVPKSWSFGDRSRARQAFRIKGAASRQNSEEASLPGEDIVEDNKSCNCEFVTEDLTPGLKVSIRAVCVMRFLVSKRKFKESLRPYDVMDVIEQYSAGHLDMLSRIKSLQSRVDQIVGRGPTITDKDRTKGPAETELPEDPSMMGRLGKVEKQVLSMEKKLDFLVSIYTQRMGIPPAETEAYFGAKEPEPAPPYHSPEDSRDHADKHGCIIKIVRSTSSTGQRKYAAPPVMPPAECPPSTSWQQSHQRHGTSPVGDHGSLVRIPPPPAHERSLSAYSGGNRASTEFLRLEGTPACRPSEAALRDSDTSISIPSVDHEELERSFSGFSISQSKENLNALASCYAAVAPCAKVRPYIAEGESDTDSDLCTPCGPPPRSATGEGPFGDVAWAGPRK
KCNQ2 pot: potentiators of rat KCNQ2 potassium channel | O88943 | CHO-K1 KCNQ2, FluxOR thallium flux fluorescence; active compounds read high | B-score at 10 µM | 310,000 tested, 0.54% active;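 active = fluorescence ratio B-score at least 3 SD of library B-scores, with initial fluorescence B-score within 3 of them, cut at about 5.3 in these data; same plate scores as AID 2156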;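 also: B-score of peak minus minimum over baseline fluorescence ratio after K+ and Tl+ stimulus; positive B-score means potentiation of KCNQ2 with more thallium influx and brighter signal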
An asterisk follows results filed as active.

What do the screens show for `C=CCOc1ccc(C(=O)Nc2ccccc2C(=O)NCc2cccnc2)cc1`?
KCNQ2 inh: inactive; KCNQ2 pot: 0.23

How did Cc1ccc(C(=O)Nn2c(N)c(S(=O)(=O)c3ccc(C)cc3)c3nc4ccccc4nc32)cc1 do in these assays?
KCNQ2 inh: inactive; KCNQ2 pot: 0.47

What do the screens show for `CN(C)S(=O)(=O)c1cccc(NC(=O)CC23CC4CC(CC(C4)C2)C3)c1`?
KCNQ2 inh: inactive; KCNQ2 pot: 4.9

Results for O=c1c2c(-c3cccs3)csc2ncn1/N=C/c1ccc(OC(F)F)cc1 ?
KCNQ2 inh: -7.4*; KCNQ2 pot: -7.4

Results for O=C(COc1ccccc1)NCC(c1ccco1)N1CCN(c2ccccc2F)CC1 (configuration not stated) ?
KCNQ2 inh: -7*; KCNQ2 pot: -7

Results for COc1ccc(-n2nc(C(=O)NCC(=O)NCCN(C)C)c3ccccc3c2=O)c(OC)c1 ?
KCNQ2 inh: inactive; KCNQ2 pot: 0.49

How did COc1cc(-c2cc(C(=O)Nc3ccc(N4CCOCC4)cc3)c3ccccc3n2)cc(OC)c1OC do in these assays?
KCNQ2 inh: inactive

How did COc1ccc(-c2cc3c(=O)n(CC(=O)Nc4cccc(Cl)c4)nc(C)n3n2)cc1 do in these assays?
KCNQ2 inh: inactive; KCNQ2 pot: 0.07

How did CCC(C)[C@H](NC(=O)C1CC(=O)N(c2ccc(OC)cc2)C1)C(=O)NC1CCCC1 (some centres not stated) do in these assays?
KCNQ2 inh: inactive; KCNQ2 pot: 0.33

How did CC1=NN(C(=O)c2c(Br)c(C)nn2C)C(O)(C(F)(F)F)C1 (configuration not stated) do in these assays?
KCNQ2 inh: inactive; KCNQ2 pot: 11*

Results for O=C(N[C@@H](Cc1c[nH]c2ccccc12)C(=O)O)c1ccc(Cl)cc1 ?
KCNQ2 inh: inactive; KCNQ2 pot: 1

Results for COc1ccc(-c2cc(-c3ccccc3)nc(Cl)n2)cc1OC ?
KCNQ2 inh: inactive

Results for COc1ccccc1C(=O)N/C(=C\c1cn(C)c2ccccc12)C(=O)NCCCn1ccnc1 ?
KCNQ2 inh: inactive; KCNQ2 pot: 0.14

Results for O=C(COc1cccc2ccccc12)N1c2ccccc2CCc2ccccc21 ?
KCNQ2 inh: -7.2*; KCNQ2 pot: -7.2

What do the screens show for `CC(C)(C)C(=O)Nc1ccccc1N1CCN(c2ccc(F)cc2)CC1`?
KCNQ2 inh: inactive; KCNQ2 pot: 1.5

Results for CCc1ccccc1Nc1cc(C(=O)NCc2ccccn2)c2ccccc2n1 ?
KCNQ2 inh: -5.9*; KCNQ2 pot: -5.9

Results for CC(=O)Sc1nc(-c2ccccc2)[nH]c1S(=O)(=O)c1ccc(C)cc1 ?
KCNQ2 inh: -11*; KCNQ2 pot: -11

Results for CC1(C)Cc2cccc(OCC(=O)N3CCN(c4ccccc4Cl)CC3)c2O1 ?
KCNQ2 inh: -6.2*; KCNQ2 pot: -6.2

What do the screens show for `CC1(C)C(C=C(Cl)Cl)C1C(=O)N1CCN(c2ccccc2)CC1` (configuration not stated)?
KCNQ2 inh: -5.7*; KCNQ2 pot: -5.7

Results for CCOC(=O)c1c(NC(=O)C(Sc2ccccc2)c2ccccc2)sc(C(N)=O)c1C (configuration not stated) ?
KCNQ2 inh: inactive

Results for COc1ccccc1CCC(=O)OCC(=O)Nc1cc(C)nn1-c1ccccc1 ?
KCNQ2 inh: inactive; KCNQ2 pot: 0.08

How did O=C(NCC1(O)CCCCC1)C1CCC(=O)N(Cc2cccc(C(F)(F)F)c2)C1 (configuration not stated) do in these assays?
KCNQ2 inh: inactive

How did O=C(NCc1ccccc1)C1CCC(=O)N(CCCN2CCCC2=O)C1 (configuration not stated) do in these assays?
KCNQ2 inh: inactive; KCNQ2 pot: 0.51

How did O=[N+]([O-])c1ccc(Cl)c(/C=N/N2CCN(Cc3ccccc3)CC2)c1 do in these assays?
KCNQ2 inh: inactive

How did CCC(=O)Nc1ccc(N2CCCCC2)c(C(=O)Nc2ccc(OC)cc2)c1 do in these assays?
KCNQ2 inh: inactive; KCNQ2 pot: 1.3

Results for O=C(NNC(=O)c1cc(-c2ccccc2)nc2ccccc12)Nc1cccc(Cl)c1 ?
KCNQ2 inh: -6.3*; KCNQ2 pot: -6.3

How did CC(NC(=O)CCCCCCN1C(=O)c2ccccc2C1=O)c1ccc2c(c1)CCCC2 (configuration not stated) do in these assays?
KCNQ2 inh: inactive; KCNQ2 pot: 5.3*

How did COc1ccc(N2C(=NC(=O)C3CCCCC3)SC3CS(=O)(=O)CC32)c(OC)c1 (configuration not stated) do in these assays?
KCNQ2 inh: inactive

How did COc1ccc(N2CCN(C(=O)c3oc4ccccc4c3NC(=O)Cc3cccc(OC)c3)CC2)cc1 do in these assays?
KCNQ2 inh: -5.8*; KCNQ2 pot: -5.8

How did Cc1[nH]c2ccccc2c1N=Nc1ccccc1C(=O)O do in these assays?
KCNQ2 inh: inactive; KCNQ2 pot: 3.3

How did CCC(=O)N1CCC2(CC1)Oc1ccc(F)cc1C(=O)C21CC(c2ccccc2)=NO1 (configuration not stated) do in these assays?
KCNQ2 inh: inactive

What do the screens show for `O=C(O)c1cccc(N2C(=O)c3cc([N+](=O)[O-])cc4cc([N+](=O)[O-])cc(c34)C2=O)c1`?
KCNQ2 inh: inactive

What do the screens show for `Cc1ccc(CNC(=O)[C@H](C)N2C(=O)N3CCc4c([nH]c5ccccc45)[C@@]3(C)C2=O)cc1`?
KCNQ2 inh: inactive; KCNQ2 pot: 0.06

Results for O=C(c1ccc(-c2cccc(C(F)(F)F)c2)o1)N1CCCCCCC1 ?
KCNQ2 inh: -6.2*; KCNQ2 pot: -6.2

What do the screens show for `O=C(CSC(=S)N1CCCC1)Nc1ncc(Cl)cc1Cl`?
KCNQ2 inh: inactive; KCNQ2 pot: 0.64

What do the screens show for `COc1ccc(/C=N/NC(=S)SC)cc1OC`?
KCNQ2 inh: inactive; KCNQ2 pot: 0.18

What do the screens show for `CCOC(=O)CSc1nc2ccccc2c(=O)n1CC`?
KCNQ2 inh: inactive; KCNQ2 pot: 0.49

How did O=C(NCC1CCCN(Cc2ccc3nonc3c2)C1)c1cccc(C(F)(F)F)c1 (configuration not stated) do in these assays?
KCNQ2 inh: -5.7*; KCNQ2 pot: -5.7

How did CN(C(=O)COC(=O)C(Cc1ccccc1)NC(=O)c1ccccc1)c1ccccc1 (configuration not stated) do in these assays?
KCNQ2 inh: -5.7*; KCNQ2 pot: -5.7

What do the screens show for `CCCCN(CC)CCCNC(=O)c1ccc2c(c1)N(CC)C(=O)c1ccccc1S2(=O)=O`?
KCNQ2 inh: inactive

Results for COc1ccccc1CCn1cnc2c3cc(C)ccc3n(C)c2c1=O ?
KCNQ2 inh: -7.4*; KCNQ2 pot: -7.4

What do the screens show for `Cc1ccc(-c2nc3ccccc3c(=O)n2NC(=O)COc2ccccc2)cc1`?
KCNQ2 inh: -6.8*; KCNQ2 pot: -6.8

What do the screens show for `COc1cccc(/C=N/NC(=O)c2ccc([N+](=O)[O-])cc2Cl)c1O`?
KCNQ2 inh: inactive; KCNQ2 pot: 7.7*

What do the screens show for `COCCN(C(=O)c1ccccc1)c1nc(-c2ccc(OC)cc2)cs1`?
KCNQ2 inh: inactive

How did N#Cc1nc(Cc2cccc3ccccc23)oc1N1CCN(c2ccccc2)CC1 do in these assays?
KCNQ2 inh: inactive

Results for O=C1NC2(CCCCCCC2)C(=O)N1Cc1ccc(F)cc1 ?
KCNQ2 inh: inactive

Results for O=C(N/N=C/c1ccc(N2CCOCC2)cc1)c1ccccc1OCCOc1ccccc1 ?
KCNQ2 inh: inactive; KCNQ2 pot: 0.32

What do the screens show for `COc1ccc(-c2nc3ccccc3n2Cc2ccccc2)cc1`?
KCNQ2 inh: inactive

How did COc1ccc(CNCC(O)(c2ccccc2)c2ccc(F)cc2)cc1OC (configuration not stated) do in these assays?
KCNQ2 inh: inactive; KCNQ2 pot: 0.98
